Experiment in all cases: NCI-60 one-dose screen, 48 h (100 = growth as untreated, 0 = no growth, -100 = all killed)
What all share (details): 10 µM unless noted

The test system of assay [1] is SR leukemia.
In assay [2] the test system is RPMI-8226 leukemia.
The test system of assay [3] is OVCAR-8 ovarian.
Assay [4] concerns OVCAR-5 ovarian.
Assay [5] concerns OVCAR-4 ovarian.
In assay [6] the test system is SK-OV-3 ovarian.
Assay [7] deals with IGROV1 ovarian.
Assay [8] relates to OVCAR-3 ovarian.
The subject of assay [9] is HS 578T breast.
For assay [10], the system named is NCI/ADR-RES ovarian.
Assay [11] deals with T-47D breast.
For assay [12], the system named is BT-549 breast.
Assay [13] concerns MDA-MB-435 melanoma.
Assay [14] has as its system SW-620 colon.
Assay [15] deals with MCF7 breast.
Assay [16] concerns HCT-116 colon.
Assay [17] relates to HCC-2998 colon.
Assay [18] has as its system KM12 colon.

About 83,000 compounds went through this panel and 20% of them were active in at least one assay; those are over-represented in the sample as a whole.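 In brief: 96-well plates, 48 h treatment, single concentration, percent growth endpoint.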 Unmarked numbers belong to inactive results. Active and inactive are the calls of the source. How the source made its calls: active means growth percent below 10; inactive means the rest.

With `Nc1n[nH]c2cccc(C#Cc3cccc(C(=O)Nc4ccc(CN5CCOCC5)c(C(F)(F)F)c4)c3)c12`, the growth in [1] was 36.1%; in [2], 16.4%; in assay [3], 12.5%; in assay [4], 41.2%; in [5] it was 47.2%; in [6] it was 88.8%. Further, the growth in assay [7] is 18.6%; in assay [8], 60.5%; in assay [9] it was 29.5%; in assay [10] it was 18.4%; in assay [11] it was 6.17% (active); in assay [12], 23.7%. The growth in assay [13] was 38.7%; in assay [14] it was 49.3%; in [15] it was 33.4%; in assay [16], 13.3%; in [17] it was 26.9%; in assay [18] it was 19%.

Consider `C/C(=C(\c1ccc(OCCN2CCOCC2)cc1)c1ccc(OC(=O)C2CCCCC2)cc1)c1ccc(Cl)cc1`, for which the growth in assay [1] was 94.2%; in assay [2], 44.8%; in assay [3], 101%; in assay [4], 95.6%; in [5] it was 111%; in assay [6], 96.6%. The growth in [7] was 103%; in assay [8], 97%; in assay [9], 97.9%; in assay [10] it was 98%; in assay [11] it was 66.5%; in [12] it was 91.3%. For the same compound, the growth in assay [13] was 94.4%; in assay [14], 96.6%; in assay [15], 79.8%; in assay [16], 78.7%; in assay [17] it was 94.2%; in assay [18], 98.8%.

Regarding `COc1ccc(/C(C)=C(\c2ccc(OCCN3CCCCCC3)cc2)c2ccc(OC(=O)C3CCCCC3)cc2)cc1`, the growth in assay [1] is -20.1% (active); in assay [2], -55.1% (active); in assay [3], -47.3% (active); in assay [4], -24.7% (active); in assay [5], -28.4% (active); in [6], -70.9% (active). Besides, the growth in [7] was -49% (active); in assay [8] it was -86.9% (active); in assay [9], -38.3% (active); in assay [10], -65.2% (active); in [11], -57% (active); in [12] it was -78.2% (active). The growth is -77.1% (active) in [13]; -49.8% (active) in [14]; -23.6% (active) in assay [15]; -63.9% (active) in assay [16]; -79% (active) in assay [17]; -54.1% (active) in assay [18].

`COc1cc(/C=C(/c2ccccc2)[N+](=O)[O-])c(OC)c2c1OCO2`: the growth in assay [1] is -18.9% (active); in assay [2] it was -19.7% (active); in assay [3] it was -1.64% (active); in [4] it was -36.7% (active); in assay [5] it was -25.9% (active); in [6] it was 63%. For the same compound, the growth was -41.8% (active) in [7]; -97.4% (active) in assay [8]; 31% in assay [9]; 10.7% in assay [10]; -55.9% (active) in assay [11]; -84.4% (active) in [12]. The growth in [13] was -23% (active); in assay [14], -40.5% (active); in [15], -36.4% (active); in [16], -86.4% (active); in [17], -91% (active); in assay [18], -50.8% (active).

Turning to `Cc1ccc2nc3ccccc3c(NCc3ccc(Cl)cc3)c2c1`, the growth was -9.22% (active) in [1]; -28.5% (active) in assay [2]; 52.4% in assay [3]; 50.7% in assay [4]; 37.5% in assay [5]; 75.2% in assay [6]. In addition, the growth in assay [7] was 27.1%; in assay [8], 70.9%; in assay [9] it was 77.8%; in assay [10] it was 42%; in assay [11], 57.9%; in assay [12], 75.6%. In addition, the growth in assay [13] is 70.3%; in assay [14] it was 32.1%; in assay [15], -20.8% (active); in assay [16] it was 14.7%; in assay [17] it was -79% (active); in assay [18], 77.1%.

Consider `N#CC(Cc1cccc2ccccc12)c1cc2ccccc2[nH]1` (centres undefined), for which the growth is 99.2% in assay [1]; 72.3% in [2]; 87.7% in assay [3]; 89% in assay [4]; 95.1% in assay [5]; 84.1% in assay [6]. Besides, the growth in [7] is 86.4%; in [8] it was 89.7%; in assay [9], 89.7%; in assay [10] it was 87.2%; in [11], 83.8%; in assay [12], 90.1%. Further, the growth is 102% in assay [13]; 89.3% in [14]; 82.5% in assay [15]; 83.7% in assay [16]; 99.2% in assay [17]; 88% in assay [18].

Take `CCCCCC#CC1OC23CCCCC2C(C#N)(C(=N)O3)C1(C#N)C#N` (centres undefined): the growth in assay [1] is 87%; in [2], 93.3%; in assay [3] it was 85.8%; in assay [4] it was 102%; in assay [5] it was 108%; in assay [6], 111%. Also, the growth was 99.4% in [7]; 117% in assay [8]; 94.1% in [9]; 102% in assay [10]; 113% in assay [11]; 89.9% in assay [12]. Besides, the growth in assay [13] is 92.6%; in assay [14], 95.5%; in [15] it was 88.4%; in assay [16] it was 89.2%; in assay [17], 102%; in assay [18], 99.3%.

As for `COc1ccc(C2=C(CN)C(O)NC(=NCC(=O)c3ccc4ccccc4c3)N2)cc1` (centres undefined), the growth in assay [1] is 99.4%; in assay [2], 119%; in assay [3], 98.8%; in assay [4], 99.8%; in [5], 107%; in assay [6] it was 89.4%. In addition, the growth in assay [7] was 102%; in assay [8], 99.9%; in assay [9], 116%; in [10], 103%; in assay [11], 101%; in [12] it was 99%. In addition, the growth in [13] is 103%; in assay [14], 112%; in assay [15], 96.2%; in [16] it was 92.7%; in assay [17], 107%; in [18], 97.2%.

Values taken from PubChem BioAssay (NCI).
